The values that follow come from paper PMC12136788.

Substitutions are numbered along the chain they refer to. Over roughly 24,000 sequences, “enrichment r” has its median near 0.99; the highest 2% begin near 3.7. This is one part of a sample in which the highest values are shown more often than they occur.

The labels stand for the following.
B1: chr18:47247233:47247234:+_ENSMUSG00000042705_ENSMUST00000049388|mus_hu|motif|central (ssRNA)
RNA: GGGAGUUCUACAGUCCGACGAUCUUGUAUAUGGCUAUUUUCUUAAUUUUAUUCAUGUAAUUACCAAAGCUCUGUAUUCGGCGGAGGUACACAUCUUAUCUUGUAUCCAUGGACGCUCCUUGAUACAUUAUGGUAUCAUCCAGCCAACAGAGGAUUGAGCAUCA
B2: chr1:178670160:178670161:-_ENSMUSG00000057335_ENSMUST00000057037|mus_mus|FALSE|FALSE (ssRNA)
RNA: GGGAGUUCUACAGUCCGACGAUCCUGAGGCCUCGAGUCAACAGACCGACCGUUGUUUCCUUCUGGUGUUUUAGAAUGAACUAAUGGAGGUAUCUUUCGGAAGUUGAGACUUUCAUCAAAAACACGAUCAACCAACUCUUCUCUCAACAGAGGAUUGAGCAUCA
B3: 98562344_98563384_6126_CDS_ENSG00000196367_ENST00000456197|human|control|control (ssRNA)
RNA: GGGAGUUCUACAGUCCGACGAUCCCAUGCUCAUCACUGCCAGGCGCGUCUUCACCAGCUCCAGACUCAGCAUCACCAGCUCGCUUGUACCUGAGGUGGCUUCGGUGCUUCCUGACGCUGCCUGAGGGUUUAAAUGCUCCCGGACAACAGAGGAUUGAGCAUCA
B4: 33247490_33252972_1089_CDS_ENSG00000083642_ENST00000315596|human|control|control (ssRNA)
RNA: GGGAGUUCUACAGUCCGACGAUCCCUGCCCAAGUAGCACUGCCAAAGUGGCUUGUUUUGAGAAGCCAAUUCUGAAUCCUUUGCCCCAAACAUUUUUGCCAGUAGUUUAACAACUUGUAGGCGCUCCUCAUUAUCAUUGCUCUUCAACAGAGGAUUGAGCAUCA
B5: chr12:39756943:39756944:-_ENSG00000139116_ENST00000544797|hu_mus|hu_hu_hu_mus_False|1_18 (ssRNA)
RNA: GGGAGUUCUACAGUCCGACGAUCGGUUUGGCUGUUACCCCCAAGGGAAUCCUGCAAGAGUCUUGUCAGCUUAGAGUCUCUGUAAGGGACAUGGGUGGCUCUCUUGCUCUUGUCCCCCAAGGCACUUAUUACAUUCCCAAGUGCCAACAGAGGAUUGAGCAUCA
B6: chr2:224824363:224824364:+_ENSG00000135900_ENST00000258383|hu_mus|FALSE|FALSE (ssRNA)
RNA: GGGAGUUCUACAGUCCGACGAUCAGCUUCUUUCUCUAUGCCAAGGCUCUGACGUUUCGCCUCUUCGCUUUUGAUGUAGCAGCUAUUGAUAAAUGCAGUUUUGAGAAGGUCCAACGAAAAGGUUUCUUGUAAGCGAGAUCCAAACAACAGAGGAUUGAGCAUCA
B7: 64079182_64079302_4442_3pUTR_ENSMUSG00000025959_ENSMUST00000114086|mouse|control|control (ssRNA)
RNA: GGGAGUUCUACAGUCCGACGAUCCCCACAGCCAACAAAGGACUCUGAAGCAAGCAAGCACCAUCAUGGUAUCUCAGUGCGCCCUGCUCCAAGAGAGAUCAGGAGCAGAUCACAAAGACCUCACUGAUACAAAAGAGAAAUUACCAACAGAGGAUUGAGCAUCA
B8: chrX:12193597:12193598:+_ENSMUSG00000031007_ENSMUST00000033313|mus_mus|motif|central (ssRNA)
RNA: GGGAGUUCUACAGUCCGACGAUCACAAAGCUAGUCUCUUCUGAAAUCAACAUAGUAUUUUUAAUAAUUUUAAUAUCUCGGCGGAACCACACGGAUCACCAAACUUGCAGAAGAGAUUAAAAACAGCUAGCUUGCUAGUCAUAUCAACAGAGGAUUGAGCAUCA
B9: 94906243_94906363_1931_3pUTR_ENSG00000149212_ENST00000536441|human|control|control (ssRNA)
RNA: GGGAGUUCUACAGUCCGACGAUCAAAUAAAACACAUCAUUGCACAUUACAGCCGCAAAAAACAAAAAAAAAAAAACAAACGGCUAAACUUUGACACUAGAGAACUGAAUAAUUUUUGAUGCUAUAUCACAAAUAGCUUCAAUGCAACAGAGGAUUGAGCAUCA
B10: chr1:82457952:82457953:+_ENSG00000117114_ENST00000335786|hu_mus|motif|central (ssRNA)
RNA: GGGAGUUCUACAGUCCGACGAUCAGCUUUGCUGAAACAAUUUACAUGUCAUUAGAACUUUACCAUAAAAUAAAUUAAUUACGGAAUAUAGCCAGAAGGAAUAUGGAAGAGUAAUAUUUCUGUUUUAUUUUAUUUUUAUUUUAUCAACAGAGGAUUGAGCAUCA
B11: chr4:136876768:136876769:-_ENSMUSG00000006699_ENSMUST00000051477|mus_hu|FALSE|FALSE (ssRNA)
RNA: GGGAGUUCUACAGUCCGACGAUCAAAAAAAAAAAAAAACACACACACACAAAAAUUUUUUUUUUGAAACAACAAAAAAAAAUAGUACUAAUCACUUUUCUGACAAUACAAUUACUCAAAAUUAACUAGUACUGGGAGGGGGAACAACAGAGGAUUGAGCAUCA
B12: chr10:111893599:111893600:+_ENSG00000148700_ENST00000277900|hu_hu|FALSE|FALSE (ssRNA)
RNA: GGGAGUUCUACAGUCCGACGAUCAUUCAGACAGAUAGCUGUUUAUGGUGAAUUAUAAUAAUACUUCAUGAGGGCAGAGCUAAUUAAAACUAGUAAUUGCUUAAAAUUCAAAGCCAUUUCUGGACAUAUAAAAUGAGAGAUGAACAACAGAGGAUUGAGCAUCA
B13: chr8:104081237:104081238:+_ENSG00000155097_ENST00000518738|hu_mus|motif|central (ssRNA)
RNA: GGGAGUUCUACAGUCCGACGAUCAACACACAGAAUUAUGCAUACCAUGAUAUCAAGGAGGAAAAUACCUCUUUAAAUAAACGGUUCGGUUUAUAAAUAAACUCUGAUUUUUUUCAGUACACAUUUACAGACCUGAUCAAUAAACAACAGAGGAUUGAGCAUCA
B14: chr10:111893621:111893622:+_ENSG00000148700_ENST00000277900|hu_hu|motif|central (ssRNA)
RNA: GGGAGUUCUACAGUCCGACGAUCUAAUUCAGACAGAUAGCUGUUUAUGGUGAAUUAUAAUAAUACUUCAUGAGGGCAGAGCGGAUUAAAACUAGUAAUUGCUUAAAAUUCAAAGCCAUUUCUGGACAUAUAAAAUGAGAGAUGCAACAGAGGAUUGAGCAUCA
B15: 23644147_23644267_867_3pUTR_ENSMUSG00000028986_ENSMUST00000030841|mouse|control|control (ssRNA)
RNA: GGGAGUUCUACAGUCCGACGAUCUUGAAUAAGUGGUUCAGCUUGUACUGUUUUACUUAGGAAAUUCUUCGAUAUAAGAGGAAACCUGACUUUAGCAAGGAUAUCAACCAUGAAUGGCUGGCGGUUAGGCUCAUCAUAUUUCAACAACAGAGGAUUGAGCAUCA
B16: chr2:25965407:25965408:-_ENSG00000143970_ENST00000336112|hu_mus|motif|central (ssRNA)
RNA: GGGAGUUCUACAGUCCGACGAUCAUGUGCUGCCGGAAUAAAAUCUCUAGGCAGGCUCUUUUCAUCAGAUGCUUGGCCUCGGGAGAAUAUGUAAUUCUCCUGGCCUAAAGUGGUUUGCUCACUCACUGGUGCCUCAGUCUUACCCAACAGAGGAUUGAGCAUCA
B17: 82834861_82834981_3494_CDS_ENSG00000038427_ENST00000343200|human|control|control (ssRNA)
RNA: GGGAGUUCUACAGUCCGACGAUCUUCAUUGACAGUACCCACUUCUCCCAAUCCUUCGUCGAUAAUGGAGGAAGCUGUACCAGAAAACUUUUGCACAGCACUGGGAAGCACUGGAACAACAGAGCUGCUGACUGUGACCAGUUGCAACAGAGGAUUGAGCAUCA
B18: chr14:70842435:70842436:-_ENSG00000213463_ENST00000256366|hu_hu|motif|central (ssRNA)
RNA: GGGAGUUCUACAGUCCGACGAUCCUGCACCUGUAACCUGUGCUGCACUCUCAGAGACACAGCAUAGCCUGCAUUACGAAAGAGGUCGGCAGCAUCCUGGUGCAGCAGGUUCUUUAGGUCUUGGCCAUUUACCGAAAGGAUCUUCAACAGAGGAUUGAGCAUCA
B19: chr6:13622506:13622507:-_ENSG00000010017_ENST00000011619|hu_mus|FALSE|FALSE (ssRNA)
RNA: GGGAGUUCUACAGUCCGACGAUCAGGAAGCAAUGUAAAGCGACAAAAACCUGUCCCCAGUACAUAAUUAAAAAAAAAUCUAAAUUUCAAAUCAGCAGAGCCGGUCUACUUCCAUGUUGACUGUUUGCCACAAUGUGAGUGUGACAACAGAGGAUUGAGCAUCA
B20: chr1:109605286:109605287:-_ENSG00000197780_ENST00000461096|hu_mus|hu_hu_hu_mus_True|8_88 (ssRNA)
RNA: GGGAGUUCUACAGUCCGACGAUCAAGUUUCAGAGUAACAUUCAGUAUACUUAAAUCAUGCAAUUAUCCUUAUUAUAAGCUAAGCAGAAUAAUAAUUUAAUACCGUAAGUGAACUACACACAAAGCCGUGUAUUCAGAAAUGGUCAACAGAGGAUUGAGCAUCA
B21: chr10:111893621:111893622:+_ENSG00000148700_ENST00000277900|hu_hu|FALSE|FALSE (ssRNA)
RNA: B14 RNA with G82U, G83A
B22: chr18:56900473:56900474:+_ENSMUSG00000024590_ENSMUST00000025486|mus_mus|FALSE|FALSE (ssRNA)
RNA: GGGAGUUCUACAGUCCGACGAUCAACAUCUAUCUCUUCAAUGCACACGUUCCCCGUGGCUGAGGCAGAGUGGGAAAUGCUAACACUGCUGCUCGCCUCCGACUCCUCCACAUCAACUCUCUUCCGCUUUCCUCUGGUGGUGCGCAACAGAGGAUUGAGCAUCA

The target of the test is T1, UNK ZnF1-3 (human, UniProt Q9C0B0 31-174).
T1 sequence: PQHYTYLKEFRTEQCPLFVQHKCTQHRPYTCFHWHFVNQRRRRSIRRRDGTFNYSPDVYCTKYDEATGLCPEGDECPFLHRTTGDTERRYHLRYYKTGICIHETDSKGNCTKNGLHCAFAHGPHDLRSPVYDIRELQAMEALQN
Put plainly: nsRBNS (natural sequence RNA bind-n-seq); RBNS binding buffer (assumed for nsRBNS): 25 mM Tris pH 7.5, 150 mM KCl, 3 mM MgCl2, 0.01% Triton X-100, 500 ug/ml BSA, 20 U/ml SUPERase-In, 4 C; UNK is unkempt and MSI1 is Musashi-1; names of the RNAs are library labels; protein concentration not given here; high values mean tight binding.
Consider B1, for which the binding signal is 1.03 enrichment R. Take B2: the binding signal was determined as 1 enrichment R. As for B3, the figure is 0.681 enrichment R. Next, B4: 0.879 enrichment R; B5: 0.497 enrichment R.

B6 displayed a binding signal of 1 enrichment R. As for B7, the figure is 1.03 enrichment R; as for B8, 1.81 enrichment R; as for B9, 6.07 enrichment R. Next, B10: 3.79 enrichment R; B11: 3.42 enrichment R. Next, B12: 4.42 enrichment R; B13: 0.25 enrichment R. Turning to B14, the binding signal is 4.04 enrichment R. Next, B15: 0.91 enrichment R. As for B16, the figure is 0.714 enrichment R. Next, B17: 0.912 enrichment R. Molecule B18 came in with a binding signal of 0.468 enrichment R. Next, B19: 2.67 enrichment R; B20: 0.504 enrichment R. Consider B21, for which the binding signal is 5.27 enrichment R. On to B22, for which the binding signal stood at 1.08 enrichment R.
